# Results: PubChem BioAssay AID493065 (National Center for Advancing Translational Sciences (NCATS), 2011)
# The list shows a part of the results. Records with an inconclusive call do not appear. Unmarked numbers belong to inactive results. Active and inactive are the calls of the source. Calls follow the shape of the dose curve; as a rule, active = well fitted activation curve with a large enough effect; inconclusive = small, poorly fitted or top-dose-only effect; inactive = flat fitted curve, though single readings scatter.
# Experiment: Parental Cell Counter Screen Assay for Epigenetic Modulators: Hit Validation
# Conditions: mouse c127i parental cells, 30 h; Potency: fluorescent cell count; fluorescent cell count: hits give high values, concentration not given here
# Excerpt: NIH Molecular Libraries Screening Centers Network [MLSCN] NIH Chemical Genomics Center [NCGC] MLSCN Grant: 1 X01 MH079860-01 Assay Provider: Elisabeth D. Martinez, University of Texas SW Medical Center NCGC Assay Overview: This assay is a counter screen for the Locus Derepression (LDR) assay (PubChem AID 1865). The LDR assay detects the derepression of a GFP reporter that is stably integrated in a region of the genome of murine c127i mammary cells that is presumably silenced. Compounds that cause derepression of the locus to express GFP are identified by enumerating GFP positive cells using a laser-scanning microplate cytometer. […] Compounds active in the parental c127i cells are likely fluorescent.
# NCGC Assay Protocol Summary: Three hundred cells in 5 uL per well were dispensed into black, clear-bottom 1536-well plates. Twenty-three nL compound was transferred to the assay plate and cells were incubated 30 hours at 37 C. Medium was removed, cells were washed two times with PBS, and fluorescent cells were enumerated as objects between the sizes of 20 to 120 um width and depth using a laser-scanning microplate imager (Acumen Explorer Ex3, TTP Labtech). For further details, see Johnson, RL, Huang, W, Jadhav, A, Austin, CP, Inglese, J, Martinez, ED (2008). A quantitative high-throughput screen identifies potential epigenetic modulators of gene expression. Anal Biochem 375: 237-48.
SMILES,Potency,fluorescent cell count [%]
Cc1cccn2c(=O)c(/C=C3\SC(=S)N(CC(C)C)C3=O)c(NCCCOC(C)C)nc12,2510 nM (active),–
Cc1ccc(/C=N/NC(=S)Nc2cccc(S(=O)(=O)N(C)C)c2)o1,–,2
